Experiment [1] is described as follows: AP1 Signaling Pathway (AID 357).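 Further: ME-180 reporter cells stimulated with EGF at its EC50 level; on the % scale 0 is the no-effect control and ±100 the full control effect.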 The conditions noted are these: ME-180 AP-1-bla reporter, EGF-induced, beta-lactamase ratio, 5 h; at 17.2 µM (top of the series) unless noted. The essentials:
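Cells are seeded overnight, exposed to compound titrations and an EC50 level of EGF for 5 hours at 37 °C, then loaded with CCF4 dye for 2.5 hours. Beta-lactamase activity under the AP-1 element is read as a blue/green ratio.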

The nature of experiment [2]: Stat Signaling Pathway (AID 446).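 Further: ME-180 cervical cancer cells given 40 pM IL-6 alongside compound; SIE-controlled beta-lactamase reporter measured as 460/530 nm FRET emission ratio; on the % scale 0 is the no-effect control and ±100 the full control effect.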 The conditions noted are these: ME-180 (cervical carcinoma) SIE beta-lactamase reporter, IL-6 stimulated, 5 h; at 17.2 µM (top of the series) unless noted. The method in brief:
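Normalization used AC90 stimulation (300 pM IL-6) and AC90 inhibition (125 nM pan-JAK inhibitor at 40 pM IL-6). The underlying signal is SIE-driven beta-lactamase in ME-180 cells after 5 h IL-6 exposure with compound.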

In experiment [3] the target is Glucocorticoid receptor (Homo sapiens) (UniProt P04150). Nature of the experiment: GR-GFP Redistribution (AID 450;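 active means compounds whose dose series gives a full or clear partial fitted curve of increased nuclear translocation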; further: potency means the concentration at half of the fitted maximal effect).

Unmarked numbers belong to inactive results. Records with an inconclusive call do not appear. Activity calls are given as the source filed them. Unless noted, the call rests on the fitted dose curve; in most records, active means well fitted curve in either direction with a large enough effect (not every such curve was filed as active); inconclusive means small, poorly fitted or top-dose-only effect, or another doubt; inactive means flat fitted curve, though single readings scatter.

Sequence of Glucocorticoid receptor (Homo sapiens) (P04150 whole entry, looked up): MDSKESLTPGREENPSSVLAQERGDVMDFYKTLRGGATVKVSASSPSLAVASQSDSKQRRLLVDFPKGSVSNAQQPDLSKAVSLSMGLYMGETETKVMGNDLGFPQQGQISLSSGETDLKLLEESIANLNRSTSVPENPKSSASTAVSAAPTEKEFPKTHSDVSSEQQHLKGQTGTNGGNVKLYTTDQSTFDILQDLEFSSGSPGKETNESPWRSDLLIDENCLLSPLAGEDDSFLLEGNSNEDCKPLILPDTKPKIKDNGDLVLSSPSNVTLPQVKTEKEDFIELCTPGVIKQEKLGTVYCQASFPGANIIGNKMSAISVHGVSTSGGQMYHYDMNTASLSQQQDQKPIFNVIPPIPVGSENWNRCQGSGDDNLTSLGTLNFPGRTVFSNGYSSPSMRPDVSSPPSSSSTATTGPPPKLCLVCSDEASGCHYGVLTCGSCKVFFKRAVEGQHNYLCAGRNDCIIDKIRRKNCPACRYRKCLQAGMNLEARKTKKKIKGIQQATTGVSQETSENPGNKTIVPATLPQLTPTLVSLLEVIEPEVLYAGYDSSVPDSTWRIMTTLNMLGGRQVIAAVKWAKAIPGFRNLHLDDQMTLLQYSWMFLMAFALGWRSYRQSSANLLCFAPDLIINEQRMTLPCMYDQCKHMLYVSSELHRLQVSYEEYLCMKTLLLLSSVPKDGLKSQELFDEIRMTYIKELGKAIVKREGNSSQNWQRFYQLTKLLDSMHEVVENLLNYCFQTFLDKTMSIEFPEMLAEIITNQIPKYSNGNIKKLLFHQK

Turning to `O=C(NC1CCCCC1)N1CCSC1=Nc1ccccc1`, the activity change, negative = inhibition in experiment [1] was 4.48%. For the same compound, the activity, negative = inhibition in experiment [2] was -11.7%. Further, the Potency in experiment [3] was > 20.6 µM.
For `CCC12CN3CC(CC)(CN(C1)C3c1c(O)ccc3ccccc13)C2=O` (configuration not stated) the same measures were 2.68%, -7.82% and > 20.6 µM.
For `CCCn1c(SCC#N)nc2c(c1=O)C1(CCCC1)Cc1ccccc1-2` the same measures were 13.8%, 2.26% and > 20.6 µM.
Taken in the same sequence, the figures for `CCc1c(C)c2cc(Cl)c(O)c(CN3CCCCC3)c2oc1=O` were 3.67%, 11.7% and > 20.6 µM.
For `COc1ccc(CN(C#N)c2nc(SC)nc(N(C)C)n2)cc1`, the activity change, negative = inhibition in experiment [1] is -3.69%. Further, in experiment [2], the activity, negative = inhibition is 2.92%. The Potency in experiment [3] is > 20.6 µM.
For `COCCCNC(=O)c1c(N)n(/N=C/c2ccccn2)c2nc3ccccc3nc12` the same measures were -25.1%, -10.3% and > 20.6 µM.
For `CCc1nc(NC2CCCCC2)c(C#N)c2c1COC(C)(C)C2` the same measures were 7.15%, 7.37% and > 20.6 µM.
Taken in the same sequence, the figures for `Cc1nc2c(c(=O)n1CC1CCCO1)c1nc3ccccc3nc1n2Cc1ccc2c(c1)OCO2` (configuration not stated) were 1.65%, -13.4% and > 20.6 µM.
In the case of `N#Cc1c(-c2ccccc2Cl)cc(C2CC2)nc1N`, in experiment [1], the activity change, negative = inhibition was 4.21%. For the same compound, the activity, negative = inhibition in experiment [2] was -2.15%. In addition, the Potency in experiment [3] is > 20.6 µM.
Take `CCCCOC(=O)C(C)c1c(C)[nH]c(=S)[nH]c1=O` (configuration not stated): the activity change, negative = inhibition in experiment [1] was 7.17%. Also, the activity, negative = inhibition in experiment [2] was -3.5%. In addition, in experiment [3], the Potency is > 20.6 µM.
Take `C1CCCN(CCCCN2CCCCCC2)CC1`: in experiment [1], the activity change, negative = inhibition is 3.84%. Also, in experiment [2], the activity, negative = inhibition is 16%. In addition, the Potency in experiment [3] is > 20.6 µM.
Taken in the same sequence, the figures for `C=CCOn1c(=O)c(-c2cc3ccccc3o2)[n+]([O-])c2ccccc21` were -28.9%, -8.42% and > 20.6 µM.
Taken in the same sequence, the figures for `CCCCn1c(O)c(C=NCCCN(C)C)c(=O)[nH]c1=O` were -1.31%, 3.99% and > 20.6 µM.
Taken in the same sequence, the figures for `COc1cc([C@@H]2[C@H]3CNCC=C3C(C#N)=C(N)C2(C#N)C#N)ccc1OC(C)C` were 14%, 10.8% and > 20.6 µM.
Turning to `Nc1ccc2oc(-c3cc(Br)ccc3Cl)nc2c1`, the activity change, negative = inhibition in experiment [1] is -29.4%. Further, the activity, negative = inhibition in experiment [2] was 0.658%. In addition, in experiment [3], the Potency was > 20.6 µM.
Taken in the same sequence, the figures for `O=S(=O)(c1cccc(-c2csc(-c3ccccc3)n2)c1)N1CCOCC1` were -13.8%, -9.15% and > 20.6 µM.
Regarding `Nc1c2c(nc3ccccc13)N(C1CCCCC1)CC2`, in experiment [1], the activity change, negative = inhibition was 13.8%. Also, the activity, negative = inhibition in experiment [2] is 16.7%. The Potency in experiment [3] is > 20.6 µM.
Taken in the same sequence, the figures for `CC1(C)Cc2c(C#N)c(SCC(=O)c3ccccc3)nc(N3CCOCC3)c2CS1` were -7.36%, 0.377% and > 20.6 µM.
For `CCOc1ccccc1N1CCN(c2nc3ccccc3nc2C(C#N)C(=O)OC(C)C)CC1` (configuration not stated) the same measures were 16.5%, -13.8% and > 20.6 µM.
As to `COc1cccc(C(=O)c2sc(NC(C)C)nc2N)c1`, in experiment [1], the activity change, negative = inhibition was -116% (active). Further, the activity, negative = inhibition in experiment [2] is -103% (active). Moreover, in experiment [3], the Potency is > 20.6 µM.
For `CCCCCc1ccc(-c2ccc(=O)[nH]n2)cc1` the same measures were 7.59%, 13.6% and > 20.6 µM.
In the case of `CC1(C)Cc2c(c(-c3ccco3)[nH]c(=O)c2C#N)CS1`, in experiment [1], the activity change, negative = inhibition is -2.31%. The activity, negative = inhibition in experiment [2] is 11.6%. Further, the Potency in experiment [3] is > 20.6 µM.
Turning to `C=C1c2cc(OC)ccc2NC(=O)N1CC`, the activity change, negative = inhibition in experiment [1] is 13.3%. Besides, the activity, negative = inhibition in experiment [2] was 1.02%. The Potency in experiment [3] was > 20.6 µM.
Taken in the same sequence, the figures for `C[C@]12CC[C@@H]3c4ccc(O)cc4C(=O)C[C@H]3[C@@H]1CC[C@@H]2O` were 0.317%, -2.37% and > 20.6 µM.
On to `Cc1nnc(C)n1/N=C/c1cc(Br)cc(Br)c1O`, for which the activity change, negative = inhibition in experiment [1] was -5.92%. Also, the activity, negative = inhibition in experiment [2] is -19.2%. For the same compound, the Potency in experiment [3] was > 20.6 µM.
Taken in the same sequence, the figures for `CCCCOc1ccc(C(=O)OC2CC(C)N(C)CC2C)cc1` (configuration not stated) were 5.59%, 1.35% and > 20.6 µM.
For `O=C(c1cccs1)N1CCC(N2CCN(c3ccccc3)CC2)CC1` the same measures were 9.88%, -2.08% and > 20.6 µM.
As to `CC(C)Cc1nc(N2CCN(C(=O)Cc3ccccc3)CC2)c(C#N)c2c1COC(C)(C)C2`, the activity change, negative = inhibition in experiment [1] is -5.38%. Besides, the activity, negative = inhibition in experiment [2] is -23.7%. Moreover, in experiment [3], the Potency was > 20.6 µM.
Taken in the same sequence, the figures for `CCN(CC)CCCn1c(C)cc2c(c1=O)C(c1ccc(OC)c(OC)c1OC)C(C#N)=C(N)O2` (configuration not stated) were 6.36%, 10.3% and > 20.6 µM.

Values taken from PubChem BioAssay (NCATS).
